Tau ThT inhib – tau fibrillization inhibition (ThT binding) | P10636 | recombinant tau K18 P301L, heparin-induced fibrillization, ThT fluorescence | Potency, µM (series often up to 57.4 µM), for the others: at the highest dose activity, negative = inhibition, most hits filed as inhibitors | 270,000 compounds, 2.1% hits | AID 1460; also: potency is read from the fitted curve at half-maximal effect; nearly all actives have a fitted effect of over 55% in size
Target sequence (P10636 561-689 P618L limits assumed): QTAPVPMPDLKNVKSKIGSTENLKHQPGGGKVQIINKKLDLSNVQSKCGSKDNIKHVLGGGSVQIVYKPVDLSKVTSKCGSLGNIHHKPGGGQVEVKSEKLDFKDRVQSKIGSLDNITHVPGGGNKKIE
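Recombinant human tau K18 fragment […] carrying P301L, 15 uM unlabeled plus 0.24 uM Alexa 594-labeled, was fibrillized with 20 uM heparin in 100 mM sodium acetate pH 7 for 6 hr at 37 C; 30 uM ThT fluorescence read after 1 hr.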
Tau fibril FP – inhibitors of human tau fibril formation | P10636 | K18 P301L tau heparin fibrillization, Alexa594 FP, 6 h | 280,000 compounds, 0.39% hits | AID 1468 | Potency, µM (top dose mostly 57.7 µM), inactives show top-dose activity, negative = inhibition, hits mostly inhibitors; also: potency is read from the fitted curve at half-maximal effect; nearly all actives have a fitted effect of over 55% in size
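K18 P301L tau (15 uM unlabeled/0.24 uM Alexa 594-labeled, final) + compound + heparin 20 uM final; 100 mM NaOAc pH 7; 6 hr 37 C; ThT 30 uM final added, 1 hr RT; FP ex 555/em 632 nm.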
Tau fluor cs – counter-screen for tau fibril formation inhibitors | tau K18 P301L (four-repeat tau fragment) Alexa594 fluorescence, heparin fibrillization | Potency, µM (top dose mostly 57.7 µM), without a hit: at the top dose activity change, negative = decrease | 280,000 compounds, 0.93% hits | AID 1463; also: potency is read from the fitted curve at half-maximal effect; nearly all actives have a fitted effect of over 55% in size
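Human K18 P301L tau (15 uM unlabeled plus 0.24 uM Alexa 594-labeled, final) in 100 mM sodium acetate pH 7 was mixed with compound and 20 uM heparin and incubated 6 hr at 37 C.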
Coupling enz – inhibits coupling enzyme system, counter-screen for aldolase hits; coupling enzyme system counterscreen, AmpLite Red fluorescence; activity change, negative = inhibition, % at 58.2 µM, hits read low; 290,000 compounds, 0.67% hits; AID 2472; in the data active = activity change below about -30%
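Counterscreen lacking aldolase: glyceraldehyde-3-phosphate coupling-enzyme reagent preincubated 10 min at RT with compound (at 57.5 uM final), then substrate/coupling system with AmpLite Red added; fluorescence read at 525/598 nm after 20 min RT.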
The depositor's hits bear a star; ? = inconclusive; . = not tested or not shown; [ ] = remark or other dose. In the library only some 2.7% were active in any assay of this set; here they are far more common. Unless noted, calls follow the shape of the dose curve; as a rule, active = well fitted curve in the direction sought with a large enough effect; inconclusive = small, poorly fitted or top-dose-only effect, or another doubt; inactive = no such curve, though single readings can be large; an effect the other way counts as inactive or inconclusive. % is scaled to controls: 0 for no effect and ±100 for the full control effect.

SMILES | Tau ThT inhib | Tau fibril FP | Tau fluor cs | Coupling enz
Cc1ccc(NC(=O)C2CCC(CNS(=O)(=O)c3csc(C(N)=O)c3)CC2)cc1Cl (configuration not stated) | 2% | -14% | -5% | .
CCCSc1nc(-c2ccc(OC)cc2)cc(-c2ccccc2OC)c1C#N | 22µM* | 25µM* | ? | .
O=C(CN1CCCCC1)Nc1nnc(-c2ccc([N+](=O)[O-])cc2)s1 | 13µM* | -2% | -15% | 2
Cc1ccc(N=Cc2ccc[nH]2)c(O)c1 | 16µM* | ? | ? | -34*
CCOc1cc(C2C(C(=O)OC)=C(C)NC3=C2C(=O)c2ccccc23)cc(Br)c1OCC (configuration not stated) | ? | ? | 4µM*[quencher] | .
CC1=C([N+](=O)[O-])C(c2cccc(Br)c2)C2=C(N1)c1ccccc1C2=O (configuration not stated) | 16µM* | ? | 14µM*[quencher] | -5
Cc1nc(Nc2ccc(Cl)cc2)cc(-c2ccccc2)n1 | 21% | 28µM* | 13µM*[quencher] | .
Cc1ccc(NS(=O)(=O)c2ccc3[nH]c4c(c3c2)CCCCCC4)cc1Cl | -6% | -9% | 7.1µM*[quencher] | .
CCCOc1ccc(CNC(=O)CCCn2ncn3c(cc4sc(CC)cc43)c2=O)cc1 | -16% | -11% | 4% | .
Cc1ccc(S(=O)(=O)N(C(=O)c2ccco2)c2cc3sc(=O)oc3c3ccccc23)cc1 | 14µM* | 22µM* | ? | -15
O=C(Nc1cccc(S(=O)(=O)N2CCCCCC2)c1)c1ccc2ccccc2n1 | -6% | -20% | ? | -1
Oc1[nH]c2ccc(Br)cc2c1N=NC(=S)NCC1CCCO1 (configuration not stated) | 16µM* | 6% | 14µM*[quencher] | -5
O=C(Nc1ccc(Cl)c(Cl)c1)Nc1cc(S(=O)(=O)N2CCOCC2)ccc1N1CCCC1 | 5% | ? | 7.9µM*[quencher] | -2
Cc1sc2ncn(CC(=O)N3CCN(c4ccccc4)CC3)c(=O)c2c1S(=O)(=O)N1CCC(C)CC1 | -13% | 7% | ? | .
NS(=O)(=O)c1ccc(N/N=C/c2ccc[nH]2)c([N+](=O)[O-])c1 | 7.9µM* | -6% | ? | -6
CCc1ccc(NC(=O)N2CC(C)Oc3ccc(C)cc32)cc1 (configuration not stated) | 3% | -4% | 2.5µM*[quencher] | .
Cc1ccc(NC(=O)C(=O)NCC(c2cccnc2)N2CCN(Cc3ccccc3)CC2)cc1F (configuration not stated) | -2% | 3% | -1% | .
O=C1NC(=O)/C(=C/c2ccc(-c3cc(C(=O)O)ccc3Cl)o2)S1 | . | . | . | 0
Cc1ccc2[nH]c(O)c(N=Nc3nc4ccccc4s3)c2c1 | . | 1% | ? | 2
CCOc1ccc(S(=O)(=O)N(C)CC(=O)NCc2ccco2)cc1 | . | . | . | 1
Cc1ccc2[nH]c(CSc3nnc(NC(=O)c4ccc(Cl)cc4)s3)cc(=O)c2c1 | 6% | ? | -28% | .
Cc1cc(-c2ccccc2)nc(N/N=C/c2ccc([N+](=O)[O-])cc2)n1 | 7.1µM* | -12% | ? | 0
C[C@H]1CS(=O)(=O)CCN1/N=C\c1ccc([N+](=O)[O-])o1 | . | . | . | 1
Cc1nnc2c3ccccc3nc(N3CCN(c4ccccc4)CC3)n12 | -20% | 9% | -8% | .
O=C(Nc1cccc(F)c1)[C@H](CSCc1ccccc1)N1Cc2ccccc2C1=O | -3% | -17% | -26% | .
SMILES | Tau ThT inhib | Tau fibril FP | Tau fluor cs | Coupling enz
CCOC(=O)COc1cc(Br)c(C2NC(=O)NC(C)=C2C(C)=O)cc1OCC (configuration not stated) | -7% | 3% | -4% | 3
COc1ccc(N=N/C(C(C)=O)=C(/C)O)cc1 | 16µM* | 2% | -13% | 2
COc1cccc(Cn2c(=O)c(CCc3ccccc3)nc3cnc(N4CCN(C)CC4)nc32)c1 | . | . | . | -1
O=C1CC(=O)c2c1cccc2[N+](=O)[O-] | . | ? | 5.6µM*[quencher] | -16
Cc1ccc(/C=C2\Sc3ccccc3C2=O)s1 | 3.2µM* | 2% | -15% | 0
Nc1[nH]n(-c2ccccc2)c(=O)c1N=Nc1ccc2c(c1)OCCO2 | 6.3µM* | -12% | 11µM*[quencher] | -5
COc1ccc(-n2c(/C=C/c3cccc4ccccc34)nc3ccccc3c2=O)cc1Cl | -2% | ? | -10% | .
COc1ccc(NN=Nc2nc3c([nH]2)c(=O)n(C)c(=O)n3C)cc1 | 25µM* | ? | ? | 7
Cc1ncc(CO)c(/C=N/NC(=S)Nc2ccc(Cl)c(Cl)c2)c1O | ? | -3% | 25µM*[quencher] | -3
O=C(N/N=C/c1ccc(N2CCCC2)c([N+](=O)[O-])c1)c1cccnc1 | 14µM* | 5% | -24% | 4
COc1ccc(-n2c(=O)c3c(c4cc(OC)ccc4n3C)n(CC(=O)N3CCCC3)c2=O)cc1 | -4% | -6% | -8% | .
O=C(O)c1cc(N/N=C/C=C/c2ccccc2[N+](=O)[O-])ccc1Cl | 3.5µM* | -3% | ? | 5
COCC(C)N1C(=O)Cc2c1nc(N)c1c(N)nc(N3CCN(c4ccccc4F)CC3)c(C#N)c21 (configuration not stated) | 25µM* | ? | ? | -8
COC(=O)N/N=C/c1cn(CCOc2ccc(OC)cc2)c2ccccc12 | . | . | . | -2
Nc1nc(C2CC2)c(Sc2sc(N)nc2C2CC2)s1 | 18µM* | -8% | ? | -2
Cc1ccc(C2CC(=O)N(Cc3ccccc3)c3c2c(C)nn3-c2nc(C)cc(C)n2)cc1 (configuration not stated) | 7% | 8% | 4% | .
CN1CCc2c(sc(N)c2C(N)=O)C1 | ? | ? | -15% | -33*
CC(C)CCNC(=O)c1nn(C)c2c1CSc1ccccc1-2 | 2% | -4% | 0% | .
COCCCCCCCCCCCC(=O)O | -3% | 7% | 5% | 1
O=C(NNC(=S)Nc1ccc(F)cc1)c1cccc([N+](=O)[O-])c1 | ? | 5% | -18% | 3
COc1cc2c(cc1NC(=O)Nc1ccc(C)cc1)oc1ccccc12 | -4% | -7% | 4µM*[quencher] | -2
C/C(CC(=O)Nc1ccc(N(C)C)cc1)=N\NC(=O)Cc1csc(N)n1 | -4% | -4% | -4% | -32*
O=C(Nc1ccccc1)Nc1nnc(Cc2ccc([N+](=O)[O-])cc2)s1 | -14% | ? | ? | -1
CC(C)CCNC(=O)c1cccc(-n2cnc3cccnc32)c1 | -5% | -4% | -9% | .
Cc1ccc(-c2cc(C(=O)Nc3c(C(=O)c4ccccc4)oc4ccccc34)no2)cc1F | -3% | 10% | 0% | .
COc1cc(/C=C2/C(=O)NN(c3cccc(C)c3)C2=O)cc([N+](=O)[O-])c1O | 14µM* | 0% | -18% | -1
COc1ccc(-c2nc3sc(CCNC(=O)C(=O)Nc4ccc(C)c(F)c4)c(C)n3n2)cc1 | ? | -5% | -6% | .
CNS(=O)(=O)c1ccc(NC(=O)C2c3ccccc3Oc3ccccc32)cc1 | 14% | -14% | 1% | 0
CCOC(=O)c1c(NC(=O)/C=C/C(=O)O)sc(C)c1-c1ccc(Cl)cc1 | 32µM* | ? | -10% | 18

Screens as filed in PubChem.
